Inconclusive results are not listed. Activity calls are given as the source filed them. Unless noted, calls come from the whole dose curve; as a rule, active = well fitted curve in the direction sought with a large enough effect in the repeat runs; inconclusive = weak or mixed curves; inactive = no such curve, though single readings can be large; an effect the other way counts as inactive or inconclusive.
Columns and labels:
[1] = qHTS RealTime-Glo MT Cell Viability Assay in HEK293 cells - 24 hour (AID 1224886); note: top concentration of the series differs between compounds; nearly all actives have a fitted effect of over 50% in size
In short: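 Luminescence generated by NanoLuc from substrate produced by living HEK293 cells served as the viability signal. Each value reflects the reading at its stated time point during continuous 40 h compound exposure at 37 C.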

[2] = qHTS RealTime-Glo MT Cell Viability Assay in HEK293 cells - 8 hour (AID 1224887); note: top concentration of the series differs between compounds; nearly all actives have a fitted effect of over 50% in size
In short: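 HEK293 cells mixed with RealTime-Glo reagents (NanoLuc plus cell-permeant prosubstrate) at 600 cells/well, preincubated 5 h at 37 C/5% CO2, then given 23 nL compound in DMSO. Nonlytic luminescence from viable cells was read at 0, 8, 16, 24, 32 and 40 h.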

[3] = A CellTox Green Cytotoxicity Assay to monitor cytotoxicity in HEK293 cells - 16 hour (AID 1224888); note: nearly all actives have a fitted effect of over 35% in size
In short: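 HEK293 cells premixed with CellTox Green dye were seeded at 600 cells/well and left 5 h at 37 C/5% CO2 before pin transfer of 23 nL compound in DMSO. Fluorescence from dye bound to dead-cell DNA was read during 40 h treatment.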

[4] = qHTS RealTime-Glo MT Cell Viability Assay in HepG2 cells - 0 hour (AID 1224889); note: nearly all actives have a fitted effect of over 50% in size
In short: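 Tox21 10K library screened in qHTS format on HepG2 cells carrying RealTime-Glo reagents. Compounds were added after a 5 h preincubation, and the luminescent signal from continuous culture was measured repeatedly during 40 h treatment.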

[5] = A CellTox Green Cytotoxicity Assay to monitor cytotoxicity in HepG2 cells - 8 hour (AID 1224890); note: nearly all actives have a fitted effect of over 45% in size
In short: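 HepG2 cells were seeded together with the CellTox Green dye at 600 cells/well, left 5 h at 37 C/5% CO2, then given compounds in DMSO. Fluorescence from dye bound to dead-cell DNA was read repeatedly over 40 h of treatment at 37 C.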

[6] = qHTS assay to identify small molecule antagonists of the estrogen receptor alpha (ER-alpha) signaling pathway using the BG1 cell line in the presence of 0.1 nM 17-beta-estradiol - cell viability counter screen (AID 1259241); note: nearly all actives have a fitted effect of over 40% in size
In short: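 In this screen, hormone-deprived VM7Luc4E2 cells were seeded at 4,000 per well, dosed with compound and 0.1 nM estradiol final, and incubated 22 hr at 37C and 5% CO2; fluorogenic live-cell protease signal reported viability.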

[7] = qHTS assay to identify small molecule antagonists of the androgen receptor (AR) signaling pathway using the MDA cell line in the presence of 0.5 nM R1881 - cell viability counter screen (AID 1259242); note: nearly all actives have a fitted effect of over 45% in size
In short: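 MDA-kb2 cells (human breast carcinoma, stably carrying MMTV-luciferase reporter) were exposed to compounds with 0.5 nM R1881 (final) for 16 hr at 37C, 0% CO2; viability then read as live-cell protease fluorescence (CellTiter-Fluor, 30 min) in the same wells.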

[8] = biological target: Estrogen receptor (Homo sapiens) (UniProt P03372); assay: qHTS assay to identify small molecule antagonists of the estrogen receptor alpha (ER-alpha) signaling pathway using the BG1 cell line in the presence of 0.1 nM 17-beta-estradiol (AID 1259244); note: nearly all actives have a fitted effect of over 50% in size
In short: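 VM7Luc4E2 cells (endogenous full-length ER-alpha, stable 4xERE-luciferase) were grown 5 days in phenol red-free medium with charcoal-stripped FBS, then exposed 22 h at 37C to compounds plus 0.1 nM (final) 17beta-estradiol; ONE-Glo luminescence read-out.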

[9] = qHTS assay to identify small molecule HDAC inhibitors (AID 1259364); note: top concentration of the series differs between compounds; nearly all actives have a fitted effect of over 45% in size
In short: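 Wild-type HCT-116 cells were plated overnight, exposed to compounds for 2 h at 37 °C, then given HDAC-Glo class I/II luminogenic reagent for 30 min at room temperature before luminescence was read.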

[10] = qHTS assay to identify small molecule HDAC inhibitors - cell viability counter screen (AID 1259365)
In short: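 Measured quantity is CellTiter-Glo luminescence from wild-type HCT-116 cells after compound incubation of 2hr at 37C, 5% CO2; reagent developed 30min at room temperature.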

[11] = qHTS assay to identify small molecule agonists of the sonic hedgehog signaling (Shh) pathway - cell viability counter screen (AID 1259366); note: nearly all actives have a fitted effect of over 50% in size
In short: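 In quantitative high-throughput format, 3T3 Gli1-Luc cells were exposed to compounds for 24hr and multiplexed for viability using CellTiter-Fluor, incubated 1hr at 37C before the fluorescence read.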

[12] = qHTS assay to identify small molecule antagonists of the sonic hedgehog signaling (Shh) pathway - cell viability counter screen (AID 1259367); note: nearly all actives have a fitted effect of over 55% in size
In short: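 NIH/3T3-derived Gli1-Luc reporter cells, 2,000/well, plated 4 hr before compound addition, then stimulated with conditioned medium for 24 hr at 37C. Viability measured in the same wells by CellTiter-Fluor fluorescence, reagent added at 23 hr for 1 hr.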

[13] = qHTS assay to identify small molecule agonists of the sonic hedgehog signaling (Shh) pathway (AID 1259368; calls by dose curve; note: series mostly up to about 92 µM; nearly all actives have a fitted effect of over 15% in size)
In short: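 NIH/3T3-derived 3T3Gli1-Luc cells carrying a stably integrated Gli1 response element–firefly luciferase reporter were plated, left 4 hr at 37 C, then given compounds in DMSO for 24 hr. Luminescence was read 30 min after adding luciferase reagent.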

[14] = qHTS assay to identify small molecule antagonists of the sonic hedgehog signaling (Shh) pathway (AID 1259369; calls by dose curve; note: nearly all actives have a fitted effect of over 45% in size)
In short: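 NIH/3T3-derived 3T3Gli1-Luc cells with stably integrated Gli1-Luc reporter were preincubated 4hr at 37 C, then given compounds in DMSO plus Shh conditioned medium and incubated 24hr. Firefly luciferase luminescence read after 30min reagent at room temperature.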

[15] = biological target: Estrogen receptor beta (Homo sapiens) (UniProt Q92731); assay: qHTS assay to identify small molecule agonists of the estrogen receptor beta (ER-beta) signaling pathway (AID 1259377; active = well fitted activation curve with a large enough effect in the signal ratio in the repeat runs, not every such curve was filed as active; the % refers to the signal ratio)
In short: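 Reporter cells (HEK293T, ER-beta-UAS-bla) receive compounds or DMSO after a 6 hr pre-incubation. They then incubate 16 hr at 37C/5% CO2, and fluorescence from LiveBLAzer B/G substrate is measured after 2 hours at room temperature.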

[16] = biological target: Estrogen receptor beta (Homo sapiens) (UniProt Q92731); assay: qHTS assay to identify small molecule antagonists of the estrogen receptor beta (ER-beta) signaling pathway (AID 1259378; active = well fitted inhibition curve with a large enough effect in the signal ratio in the repeat runs, not every such curve was filed as active; the % refers to the signal ratio)
In short: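 ER-beta-UAS-bla HEK293T cells in 2% charcoal-stripped FBS medium treated with compound plus 1nM final 17-beta-estradiol for 16 hr at 37C. Beta-lactamase reporter read by FRET substrate fluorescence after 2 hours at room temperature.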

[17] = qHTS assay to identify small molecule agonists of the androgen receptor (AR) signaling pathway in the presence of an antagonist - cell viability counter screen (AID 1259379); note: series mostly up to about 92 µM; nearly all actives have a fitted effect of over 25% in size
In short: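 MDA-kb2 human breast carcinoma cells (stable MMTV-luciferase, AR/GR responsive) were seeded 3,000 cells/well, pre-incubated 5 hr at 37C without CO2, then given 3.0uM nilutamide and compounds at 15 concentrations for 16 hr. Viability was read by CellTiter-Fluor fluorescence.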

[18] = qHTS assay to identify small molecule agonists of the estrogen receptor beta (ER-beta) signaling pathway - cell viability counter screen (AID 1259380); note: nearly all actives have a fitted effect of over 30% in size
In short: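 ER-beta-UAS-bla HEK293T cells in medium with 2% charcoal-stripped FBS were preincubated 6 hr at 37C, dosed with compound in DMSO for 16 hr, then after the bla read, CellTiter-Glo was added for 30 min at room temperature; luminescence recorded.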

[19] = qHTS assay to identify small molecule phospholipidosis (PLD) inducers (AID 1259344; active = well fitted curve in the direction sought with a large enough effect; an effect the other way counts as inactive or inconclusive)
In short: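 HepG2 cells, 900/well, treated with compound plus LipidTOX Red for 24 h at 37 C; amiodarone positive and DMSO negative controls. Fixed with paraformaldehyde/Hoechst, then high-content imaging scored LipidTOX pit count and integrated intensity per well and per cell.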
% is set by controls: 0 for no effect and ±100 for the full control effect.

Estrogen receptor beta (Homo sapiens), sequence (Q92731 whole entry, looked up): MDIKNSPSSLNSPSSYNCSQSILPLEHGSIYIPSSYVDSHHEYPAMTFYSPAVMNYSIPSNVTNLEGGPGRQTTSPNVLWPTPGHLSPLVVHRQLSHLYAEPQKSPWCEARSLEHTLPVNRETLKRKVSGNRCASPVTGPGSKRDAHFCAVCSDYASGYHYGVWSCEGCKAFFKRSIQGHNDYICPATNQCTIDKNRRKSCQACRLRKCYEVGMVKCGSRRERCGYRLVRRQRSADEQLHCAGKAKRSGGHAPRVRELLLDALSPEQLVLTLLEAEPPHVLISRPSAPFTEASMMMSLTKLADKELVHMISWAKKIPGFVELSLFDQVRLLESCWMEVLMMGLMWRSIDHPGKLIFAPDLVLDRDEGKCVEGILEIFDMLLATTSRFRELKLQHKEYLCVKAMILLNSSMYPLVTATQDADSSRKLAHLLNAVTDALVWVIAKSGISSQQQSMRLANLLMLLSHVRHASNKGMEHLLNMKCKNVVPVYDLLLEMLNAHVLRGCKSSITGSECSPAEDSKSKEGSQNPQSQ
Estrogen receptor (Homo sapiens), sequence (P03372 whole entry, looked up): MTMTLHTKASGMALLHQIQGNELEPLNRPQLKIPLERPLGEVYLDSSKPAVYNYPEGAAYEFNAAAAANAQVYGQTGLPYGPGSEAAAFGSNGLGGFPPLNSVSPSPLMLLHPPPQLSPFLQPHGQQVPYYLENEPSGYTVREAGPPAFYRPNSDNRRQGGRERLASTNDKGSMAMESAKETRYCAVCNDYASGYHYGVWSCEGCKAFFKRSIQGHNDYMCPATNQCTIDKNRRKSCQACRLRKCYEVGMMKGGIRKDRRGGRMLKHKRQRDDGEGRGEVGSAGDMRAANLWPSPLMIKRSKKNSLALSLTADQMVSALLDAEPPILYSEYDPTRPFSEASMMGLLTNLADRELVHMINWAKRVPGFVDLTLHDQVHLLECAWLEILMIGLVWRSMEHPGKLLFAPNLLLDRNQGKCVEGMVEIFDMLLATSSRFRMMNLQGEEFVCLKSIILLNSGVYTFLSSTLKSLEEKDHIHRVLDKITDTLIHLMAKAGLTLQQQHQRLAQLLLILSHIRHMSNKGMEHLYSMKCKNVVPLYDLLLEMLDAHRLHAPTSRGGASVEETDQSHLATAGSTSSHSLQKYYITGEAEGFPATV

CCCCCC(=O)OCC
inactive: Potency [1] | Potency [2] | Potency [3] | Potency [4] | Potency [5] | Potency [6] | Potency [7] | Potency [8] | Potency [9] | outcome [10] | Potency [11] | Potency [12] | outcome [13] | Potency [14] | Potency [15] | outcome [16] | Potency [17] | outcome [18]

C=C(C)C(=O)OC1CC(C)CC(C)(C)C1 (stereo unspecified)
inactive: Potency [1] | Potency [2] | Potency [3] | Potency [4] | Potency [5] | Potency [6] | Potency [7] | Potency [9] | outcome [10] | Potency [11] | Potency [12] | outcome [13] | Potency [14] | Potency [15] | outcome [16] | Potency [17] | outcome [18]

O=P(O)(O)OCC(O)CO (stereo unspecified)
inactive: Potency [1] | Potency [2] | Potency [3] | Potency [4] | Potency [5] | Potency [6] | Potency [7] | outcome [19] | Potency [9] | outcome [10] | Potency [11] | Potency [12] | outcome [13] | Potency [17]

C=CCOc1c(Br)cc(C(C)(C)c2cc(Br)c(OCC=C)c(Br)c2)cc1Br
inactive: Potency [1] | Potency [2] | Potency [3] | Potency [4] | Potency [5] | Potency [6] | Potency [7] | Potency [9] | outcome [10] | Potency [11] | Potency [12] | outcome [13] | Potency [15] | Potency [17] | outcome [18]

O=c1[nH]c(=O)c2[nH]c(=O)[nH]c2[nH]1
inactive: activity change, negative = cytotoxicity [1] 8.57% [at 6.97 µM] | activity change, negative = cytotoxicity [2] 9.35% [at 6.97 µM] | activity change [3] -15.6% [at 6.97 µM, active compounds read high] | activity change, negative = cytotoxicity [4] -4.02% [at 6.97 µM] | cytotoxicity increase [5] 1.39% [at 6.97 µM] | activity change, negative = cytotoxicity [6] 0.489% [at 8.39 µM] | viability change, negative = cytotoxic [7] -0.67% [at 8.39 µM] | outcome [19] | activity change, negative = inhibition [9] 11.3% [at 8.39 µM] | activity change, negative = cytotoxicity [10] 0.314% [at 8.39 µM] | viability change, negative = cytotoxic [11] -3.05% [at 8.39 µM] | viability change, negative = cytotoxic [12] 0.704% [at 8.39 µM] | activity change [13] 0.435% [at 8.39 µM] | activity change, negative = inhibition [14] 16.8% [at 8.39 µM] | activation [15] -1.14% [at 8.39 µM] | activity, negative = inhibition [16] 11.9% [at 8.39 µM] | activity change, negative = cytotoxicity [17] -1.23% [at 8.39 µM] | activity change, negative = cytotoxicity [18] 0.228% [at 8.39 µM]

Cc1ccc(C(=O)C(=O)O)cc1C
inactive: Potency [1] | Potency [2] | Potency [3] | Potency [4] | Potency [5] | Potency [6] | Potency [7] | Potency [9] | outcome [10] | Potency [11] | Potency [12] | outcome [13] | Potency [14] | Potency [17] | outcome [18]

CC(=O)Nc1ncc([N+](=O)[O-])s1
inactive: Potency [1] | Potency [2] | Potency [3] | Potency [4] | Potency [5] | Potency [6] | Potency [7] | outcome [19] | Potency [9] | outcome [10] | Potency [11] | Potency [12] | outcome [13] | Potency [17] | outcome [18]

CCC1Nc2cc(Cl)c(S(N)(=O)=O)cc2S(=O)(=O)N1 (stereo unspecified)
inactive: Potency [1] | Potency [2] | Potency [3] | Potency [4] | Potency [5] | Potency [6] | Potency [7] | outcome [19] | Potency [9] | outcome [10] | Potency [11] | Potency [12] | outcome [13] | Potency [15] | outcome [16] | Potency [17] | outcome [18]

C=C[C@@H](C)CCC=C(C)C
inactive: Potency [1] | Potency [2] | Potency [3] | Potency [4] | Potency [5] | Potency [6] | Potency [7] | Potency [9] | outcome [10] | Potency [11] | Potency [12] | Potency [14] | Potency [15] | outcome [16] | Potency [17] | outcome [18]

CCCCCC1Nc2cc(C(F)(F)F)c(S(N)(=O)=O)cc2S(=O)(=O)N1 (stereo unspecified)
inactive: Potency [1] | Potency [2] | Potency [3] | Potency [4] | Potency [5] | Potency [6] | Potency [7] | outcome [19] | Potency [9] | outcome [10] | Potency [12] | outcome [13] | Potency [14] | Potency [15] | outcome [16] | Potency [17]

CCOC(=O)CC(CC(=O)OCC)(OC(C)=O)C(=O)OCC
inactive: Potency [1] | Potency [2] | Potency [3] | Potency [4] | Potency [5] | Potency [6] | Potency [7] | Potency [9] | outcome [10] | Potency [11] | Potency [12] | outcome [13] | outcome [16] | Potency [17] | outcome [18]

SCCSCCS
inactive: Potency [1] | Potency [2] | Potency [3] | Potency [4] | Potency [5] | Potency [6] | Potency [7] | Potency [9] | outcome [10] | Potency [11] | Potency [12] | Potency [14] | Potency [15] | outcome [16] | Potency [17] | outcome [18]

C=COCCOCCOC=C
inactive: Potency [1] | Potency [2] | Potency [3] | Potency [4] | Potency [5] | Potency [6] | Potency [7] | Potency [9] | outcome [10] | Potency [11] | Potency [12] | outcome [13] | Potency [14] | Potency [15] | outcome [16] | Potency [17] | outcome [18]

NC(=O)NNC(N)=O
inactive: Potency [1] | Potency [2] | Potency [3] | Potency [4] | Potency [5] | Potency [6] | Potency [7] | Potency [9] | outcome [10] | Potency [11] | Potency [12] | outcome [13] | Potency [15] | Potency [17] | outcome [18]

C/C=C(\C)C(=O)OCC/C=C\CC
inactive: Potency [1] | Potency [2] | Potency [3] | Potency [4] | Potency [5] | Potency [6] | Potency [7] | Potency [9] | outcome [10] | Potency [11] | Potency [12] | outcome [13] | Potency [14] | Potency [15] | outcome [16] | Potency [17] | outcome [18]
